Test results published in the supplement of paper PMC6897291.

System: RIVA
Experiment: growth inhibition by drug alone (1 - RLU/untreated control) (fraction); higher = stronger inhibition
Conditions: 177Lu-lilotomab satetraxetan 0 ug/ml
Procedure: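 RIVA (RI-1) ABC-DLBCL cells were pretreated or not for 18 h with 0.5 ug/ml 177Lu-lilotomab satetraxetan (600 MBq/mg), washed and seeded (3000 cells/well) on 384-well plates pre-printed with the Selleck Cambridge Cancer Compound library. Viability was read by RealTime-Glo luminescence on days 3-6 after seeding. Effect = 1 - RLU/mean RLU of the 48 untreated no-drug control wells per plate; Bliss score = (M-E)/(1-Fa).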

Structure (SMILES) | growth inhibition by drug alone (10 nM, time (day): 3) | growth inhibition by drug alone (10 nM, time (day): 4) | growth inhibition by drug alone (10 nM, time (day): 5) | growth inhibition by drug alone (10 nM, time (day): 6) | growth inhibition by drug alone (100 nM, time (day): 3) | growth inhibition by drug alone (100 nM, time (day): 4) | growth inhibition by drug alone (100 nM, time (day): 5) | growth inhibition by drug alone (100 nM, time (day): 6)
N#CCNC(=O)c1ccc(-c2ccnc(Nc3ccc(N4CCOCC4)cc3)n2)cc1 | -0.164 | -0.233 | -0.267 | -0.364 | -0.378 | -0.377 | -0.416 | -0.56
CCC1=C[C@@H]2CN(C1)Cc1c([nH]c3ccccc13)[C@@](C(=O)OC)(c1cc3c(cc1OC)N(C)[C@H]1[C@@](O)(C(=O)OC)[C@H](OC(C)=O)[C@]4(CC)C=CCN5CC[C@]31[C@@H]54)C2 [Vinorelbine (Navelbine)] | 0.907 | 0.914 | 0.922 | 0.926 | 0.949 | 0.964 | 0.968 | 0.972
CC(C)C[C@@H](C(=O)N[C@H](C(=O)OC1CCCC1)c1ccccc1)[C@H](O)C(=O)NO [Tosedostat (CHR2797)] | 0.0304 | 0.0133 | 0.000967 | -0.0544 | -0.208 | -0.212 | -0.221 | -0.3
Cc1cn(-c2cc(NC(=O)c3ccc(C)c(Nc4nccc(-c5cccnc5)n4)c3)cc(C(F)(F)F)c2)cn1 [Nilotinib (AMN-107)] | -0.0335 | -0.0957 | -0.159 | -0.318 | -0.122 | -0.118 | -0.0918 | -0.17
O=C(NOC[C@H](O)CO)c1ccc(F)c(F)c1Nc1ccc(I)cc1F | 0.198 | 0.141 | 0.026 | -0.212 | 0.191 | 0.122 | 0.0195 | -0.189
